Several values for one entry are separate records, joined by “and”; a condition that tells them apart may be missing. Identical values can stand only once. Inconclusive results are not listed. Some structures have more than one record in an assay (separate samples or runs), and their calls can disagree. Activity calls are given as the source filed them. The calls were made as follows: active = hit-call score of the fitted dose curve at least 0.9, where 1 is the maximum; inconclusive = response in the unintended direction; inactive = score below 0.9.

A short description of the test: Tanguay_ZF_120hpf_SNOU_legacy: (Legacy) Oregon State University Tanguay Lab 120 Hour Post-fertilization zebrafish Assay for Snout Malformation (AID 2283637). The protocol: Tanguay_ZF_120hpf_legacy is a whole embryo, multiplexed endpoint assay using zebrafish larvae exposed for 120 hours post fertilization on a 96-well plate.Tanguay_ZF_120hpf_SNOU_legacy is one of one assay component(s) measured or calculated from the Tanguay_ZF_120hpf_legacy assay. It is designed to make measurements of zebrafish development as detected with brightfield microscopy of developing zebrafish embryos.Data from the assay component Tanguay_ZF_120hpf_SNOU_legacy was analyzed into 1 assay endpoints. This assay endpoint, Tanguay_ZF_120hpf_SNOU_legacy, was analyzed in the positive analysis fitting direction relative to DMSO as the negative control and baseline of activity. Using a type of morphology reporter, gain-of-signal activity can be used to understand changes in developmentals as they relate to the whole embryo. To generalize the intended target to other relatable targets, this assay endpoint is annotated to the zebrafish development intended target family, where the subfamily is embryonic snout morphogenesis.
Zebrafish husbandry: Tropical 5D wild-type adult zebrafish were housed in at an approximate density of 1000 per 100 gallon tank at the Sinnhuber Aquatic Research Laboratory, Oregon State University, Corvallis, OR. Each tank was kept at standard laboratory conditions of 28C on a 14-h light/10-h dark photoperiod in fish water consisting of reverse osmosis water supplemented with a commercially available salt (Instant Ocean). Spawning funnels were placed into the tanks the night prior, and embryos were collected and staged. To increase bioavailability, the chorion was enzymatically removed using pronase (63.6mg/ml, >/= 3.5U/mg, Sigma-Aldrich: P5147) at 4 hours post fertilization (hpf) using a custom automated dechorionator.Chemical exposures: Six hpf dechorionated embryos were placed 1 embryo per well in a 96-well plate prefilled with 90 ul of EM using automated embryo placement systems (AEPS). Ten microliters of each row of dilution plate 2 was added to 2 exposure plates. The final DMSO concentration used was 0.64% (vol/vol). Thirty-two embryos were also exposed to 5uM trimethyltin chloride (positive control). Plates were sealed to prevent evaporation and foil covered to reduce light exposure and kept in a 28C incubator. Embryos were statically exposed until 120 hpf. At 24 hpf, embryos were assessed for photomotor response using a custom photomotor response analysis tool (PRAT) and for developmental toxicity endpoints (MO24: mortality at 24 hpf, DP: developmental progression, SM: spontaneous movement, and NC: notochord distortion). At 120 hpf, locomotor activity was measured using Viewpoint Zebralab and assessed for 18 endpoints. Zebrafish acquisition and analysis program (ZAAP), a custom program designed to inventory, acquire, and manage zebrafish data, was used to collect developmental endpoints as either present or absent (i.e., binary responses were recorded). If mortality occurred for an embryo (at either 24 or 120 hpf), the non-mortality endpoints were not measured.
Broadly, the AC50 is the concentration giving half of the maximal activity seen. Regarding `CC(C)(C)C(O)C(Oc1ccc(Cl)cc1)n1cncn1` (stereo not given), the call was inactive; the AC50 was 33.7 µM (active) and 47.3 µM (active).

With `CCc1ccc(C(=O)NN(C(=O)c2cc(C)cc(C)c2)C(C)(C)C)cc1`, the outcome was inactive.

As to `CCN(CC)C(=O)SCc1ccc(Cl)cc1`, the molecule was classed as inactive.

For the molecule `O=C(O)CCCOc1ccc(Cl)cc1Cl`, the call was inactive.

As for `O=C(Nc1ccccc1)Nc1cnns1`, the molecule was called inactive.

As to `N#CN`, the molecule was classed as inactive.

As for `CNC(=O)/C=C(\C)OP(=O)(OC)OC`, the call was inactive.

As for `CCCN(CCOc1c(Cl)cc(Cl)cc1Cl)C(=O)n1ccnc1`, the call was inactive.

`O=S(=O)(O)C(F)(F)C(F)(F)C(F)(F)C(F)(F)C(F)(F)C(F)(F)C(F)(F)C(F)(F)F`: the AC50 was 25.1 µM (active) and 33.2 µM (active); the call was inactive.

As to `Oc1ccc(Cl)cc1Cc1ccccc1`, the molecule was called inactive.

Take `COP(=S)(OC)Oc1ccc([N+](=O)[O-])cc1`: the result was inactive.

For the molecule `O=C(NC(=O)c1c(F)cccc1F)Nc1ccc(OC(F)(F)C(F)OC(F)(F)F)c(Cl)c1` (stereo not given), the outcome was inactive.

`O=C1c2ccccc2C(=O)N1SC(Cl)(Cl)Cl`: the molecule was called inactive.

Turning to `COP(=S)(OC)Oc1ccc(SC)c(C)c1`, the molecule was classed as inactive.

Turning to `COP(=O)(OC)OC=C(Cl)Cl`, the molecule was classed as inactive.

Take `O=[N+]([O-])c1c(Cl)c(Cl)c(Cl)c(Cl)c1Cl`: the result was inactive.

Turning to `C#CCN1C(=O)COc2cc(F)c(N3C(=O)C4=C(CCCC4)C3=O)cc21`, the result was inactive.

For the molecule `Oc1cc(Cl)ccc1Oc1ccc(Cl)cc1Cl`, the result was inactive.

In the case of `ClC1C(Cl)C(Cl)C(Cl)C(Cl)C1Cl` (stereo not given), the call was inactive.

`COc1nn(CSP(=S)(OC)OC)c(=O)s1`: the outcome was inactive.

As for `O=S1OCC2C(CO1)C1(Cl)C(Cl)=C(Cl)C2(Cl)C1(Cl)Cl` (stereo not given), the call was inactive.

As to `CN1CSC(=S)N(C)C1`, the AC50 was 24.9 µM (active).

As for `CC(C)(C)C(O)/C(=C\c1ccc(Cl)cc1Cl)n1cncn1` (stereo not given), the AC50 is 30.9 µM (active).

Take `C[C@H]1[C@H](c2ccc(Cl)cc2)SC(=O)N1C(=O)NC1CCCCC1`: the molecule was classed as inactive.

As for `O=[N+]([O-])/N=C1\NCCN1Cc1ccc(Cl)nc1`, the molecule was called inactive.

For `O=C(O)COc1ccc(Cl)cc1Cl`, the outcome was inactive.

For `CC(C)OC(=O)Nc1cccc(Cl)c1`, the AC50 was 34.2 µM (active).

For `CCOCN(C(=O)CCl)c1c(C)cccc1CC`, the molecule was called inactive.

For the molecule `CNC(=O)Oc1ccccc1OC(C)C`, the outcome was inactive.

As for `CC(C)N(C(=O)COc1nnc(C(F)(F)F)s1)c1ccc(F)cc1`, the call was inactive.

`CC[C@H](C)[C@H]1O[C@]2(C=C[C@@H]1C)C[C@@H]1C[C@@H](C/C=C(\C)[C@@H](O[C@H]3C[C@H](OC)[C@@H](O[C@H]4C[C@H](OC)[C@@H](O)[C@H](C)O4)[C@H](C)O3)[C@@H](C)/C=C/C=C3\CO[C@@H]4[C@H](O)C(C)=C[C@@H](C(=O)O1)[C@]34O)O2` (tested in a mixture with another compound): the AC50 is 0.934 µM (active).

For the molecule `CCOC1Oc2ccc(OS(C)(=O)=O)cc2C1(C)C` (stereo not given), the molecule was classed as inactive.

Take `CC1(C)C(C=C(Cl)Cl)C1C(=O)OC(C#N)c1ccc(F)c(Oc2ccccc2)c1` (stereo not given): the molecule was called inactive.

In the case of `CNC(=O)CSP(=S)(OC)OC`, the outcome was inactive.

Consider `Cc1[nH]c(=O)n(C(C)(C)C)c(=O)c1Cl`, for which the outcome was inactive.

As to `CCC(C)(NC(=O)c1cc(Cl)c(C)c(Cl)c1)C(=O)CCl` (stereo not given), the AC50 is 25.4 µM (active).

As to `O=C(O)C(F)(F)C(F)(F)C(F)(F)C(F)(F)C(F)(F)C(F)(F)C(F)(F)F`, the outcome was inactive.

Consider `CC1(c2ccc(Oc3ccccc3)cc2)OC(=O)N(Nc2ccccc2)C1=O` (stereo not given), for which the outcome was inactive.

Values taken from PubChem BioAssay (EPA / NIEHS).
